Compound activity: PubChem, several laboratories
Rows were chosen to be rich in hits. Some 0.79% of all compounds tested hit in one or more screens of this group.
HDAC3 inhib = blocks human histone deacetylase 3. 320,000 compounds, 0.15% hits. inhibition, % at 8.3 µM. recombinant HDAC3, fluorogenic peptide/trypsin coupled, fluorescence. AID 2718; in the data active = inhibition above about 26%, passing the limit was not always enough
DAGLB inh = diacylglycerol lipase beta (human) inhibition. HEK293T DAGLB membrane lysate, EnzChek fluorogenic substrate. Q8NCG7. 340,000 compounds, 0.059% hits. inhibition, % at 5.17 µM. AID 504411; in the data active = inhibition above about 34%;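 note: 0% = enzyme with vehicle and 100% = wells lacking enzyme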
iPSC survival up = increases survival of single human iPS cells. hiPSC single-cell survival, ATPlite luminescence; 100% = ROCK inhibitor wells, 0% = DMSO. 360,000 compounds, 0.044% hits. AID 602274. survival enhancement, % at 20 µM; in the data active = survival enhancement above about 18%;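 note: cells exposed to compounds for 16 hours before the ATP read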
LANA-H2B inh = blocks KSHV LANA binding to histone H2A/H2B; cell-free LANA-H2A/H2B peptide, fluorescence polarization; inhibition, % (test concentration not listed); 320,000 compounds, 0.6% hits; AID 2629; in the data active = inhibition mostly above about 10%, no sharp cut-off; inactive = mostly below about 6.7%
Active calls of the source: *.

How did COc1ccc(N=C2S/C(=C\c3ccc(N4CCOCC4)o3)C(=O)N2CCc2c[nH]c3ccccc23)cc1 do in these assays?
HDAC3 inhib: -5; DAGLB inh: -2; iPSC survival up: 40*; LANA-H2B inh: -3

Results for COC(=O)c1[nH]c(=O)c2ccccc2c1O ?
HDAC3 inhib: -4; DAGLB inh: -1; iPSC survival up: 1; LANA-H2B inh: 23*

What do the screens show for `O=C(CN1CCN(c2ccc(F)cc2)CC1)Nc1ccc(S(=O)(=O)N2CCOCC2)cc1`?
HDAC3 inhib: -6; DAGLB inh: 0; iPSC survival up: 0; LANA-H2B inh: 6

Results for COc1ccc(N2CCN(C(=O)c3cc(S(=O)(=O)N4CCCCCC4)ccc3OC)CC2)cc1 ?
DAGLB inh: 1; iPSC survival up: 0

How did O=C(CC1(CC2=NS(=O)(=O)c3ccccc3N2)CCCC1)NCCc1ccccc1 do in these assays?
HDAC3 inhib: 3; DAGLB inh: 0; iPSC survival up: 0; LANA-H2B inh: -5

How did CCOC(=O)[C@]12CCC=C1N(Cc1ccc(Cl)cc1Cl)C(=O)[C@H](CC(=O)NCC1CCCCC1)C2 do in these assays?
iPSC survival up: 0

How did O=C(NCC(=O)N1CCN(c2ccccc2)CC1)c1ccco1 do in these assays?
HDAC3 inhib: -3; DAGLB inh: 0; iPSC survival up: 0; LANA-H2B inh: 1

What do the screens show for `O=C(CC1CCCC1)N1CCN(S(=O)(=O)c2cccc(Br)c2)CC1`?
DAGLB inh: -4; iPSC survival up: 1

What do the screens show for `COc1ccc(C(C)(C)C)cc1NC(=O)CCc1c(C)noc1C`?
HDAC3 inhib: 0; DAGLB inh: -1; iPSC survival up: 0; LANA-H2B inh: 30*

Results for O=C(N/C(=C\c1ccc([N+](=O)[O-])cc1)C(=O)N1CCOCC1)c1ccccc1 ?
HDAC3 inhib: 6; DAGLB inh: -3; iPSC survival up: 3; LANA-H2B inh: 2

How did O=C(O)CP(=O)(O)O do in these assays?
HDAC3 inhib: -11; DAGLB inh: 6; iPSC survival up: 0; LANA-H2B inh: 7.2*

How did O=C(c1cccn2c(=O)c3ccccc3nc12)N1CCN(c2ccccn2)CC1 do in these assays?
HDAC3 inhib: -3; DAGLB inh: -1; iPSC survival up: 4; LANA-H2B inh: -4

How did C=CC[C@@H](CC(=O)N(CCO)Cc1ccccc1)C(=O)N[C@H](COC(=O)[C@@H](CC=C)Cc1ccc(F)cc1)Cc1c[nH]c2ccccc12 do in these assays?
HDAC3 inhib: 8; DAGLB inh: -7; iPSC survival up: -2; LANA-H2B inh: -3

Results for Cn1cnnc1SCC(=O)c1ccc2c(c1)OCO2 ?
HDAC3 inhib: -11; DAGLB inh: -1; iPSC survival up: 22*; LANA-H2B inh: -4

How did CCCCCCNC(=O)O[C@H]1Cn2c(=O)ccc(=O)n2[C@@H]2CN(S(=O)(=O)c3ccc(C)cc3)C[C@]12O do in these assays?
DAGLB inh: 7; iPSC survival up: -4

What do the screens show for `COc1cccc(C(=O)Nc2cccc(NC(C)=O)c2)c1`?
HDAC3 inhib: 3; DAGLB inh: -1; iPSC survival up: 2; LANA-H2B inh: -1

Results for CCCCCCC(=O)N(O)C1CC(=O)N(Cc2ccccc2)C1=O (stereo unspecified) ?
HDAC3 inhib: 78*; DAGLB inh: 0; iPSC survival up: -2; LANA-H2B inh: 4

Results for CC(NCC(=O)Nc1ccccc1C(=O)NC1CC1)c1ccc(S(N)(=O)=O)cc1 (stereo unspecified) ?
HDAC3 inhib: -1; DAGLB inh: -5; iPSC survival up: 0; LANA-H2B inh: active

How did NC(=O)NC(CC(=O)NCCCc1ccccc1)c1ccccc1Cl (stereo unspecified) do in these assays?
HDAC3 inhib: 2; DAGLB inh: 1; iPSC survival up: 0; LANA-H2B inh: 4

How did CN(C(=O)CSc1nc2ccccc2n1C)C1CCS(=O)(=O)C1 (stereo unspecified) do in these assays?
HDAC3 inhib: -3; DAGLB inh: 0; iPSC survival up: 0; LANA-H2B inh: 4

Results for Cc1ccc(-c2csc3ncnc(-n4cnc5ccccc54)c23)cc1 ?
HDAC3 inhib: -9; DAGLB inh: -1; iPSC survival up: 0; LANA-H2B inh: 0

Results for CC1C2CC(C(CN(C)C)/C2=N/O)C1(C)C (stereo unspecified) ?
HDAC3 inhib: 2; DAGLB inh: -2; iPSC survival up: 0; LANA-H2B inh: 66*

What do the screens show for `Cc1ccc(NC(=O)CC(C)c2ccccc2)cc1S(=O)(=O)N1CCOCC1` (stereo unspecified)?
HDAC3 inhib: -7; DAGLB inh: 0; iPSC survival up: 0; LANA-H2B inh: 6

What do the screens show for `O=C(CSc1nc2ccccc2c(=O)n1-c1ccccc1F)NC1CCS(=O)(=O)C1` (stereo unspecified)?
HDAC3 inhib: 24; DAGLB inh: 3; iPSC survival up: 0; LANA-H2B inh: 124*

What do the screens show for `CN(C)CCC1Sc2ccccc2Oc2ccccc21` (stereo unspecified)?
HDAC3 inhib: -4; DAGLB inh: -2; iPSC survival up: -1; LANA-H2B inh: 0

Results for C[C@H]1CN([C@@H](C)CO)C(=O)c2cc(C#Cc3ccccn3)cnc2O[C@@H]1CN(C)Cc1ccccc1 ?
DAGLB inh: 1; iPSC survival up: 0

How did CCN(CC)/C(Sc1ccccc1)=C(\C(Cl)=C(Cl)Cl)[N+](=O)[O-] do in these assays?
HDAC3 inhib: 5; DAGLB inh: 1; iPSC survival up: -2; LANA-H2B inh: 70*

What do the screens show for `O=C(O)c1cc(O)c2c(c1)[C@@H]([C@H]1c3cc(C(=O)O)cc(O)c3C(=O)c3c(O[C@@H]4O[C@H](CO)[C@@H](O)[C@H](O)[C@H]4O)cccc31)c1cccc(OC3O[C@H](CO)[C@@H](O)[C@H](O)[C@H]3O)c1C2=O` (stereo partly specified)?
HDAC3 inhib: 0; DAGLB inh: 5; iPSC survival up: -1; LANA-H2B inh: 19*

How did COc1cc2c(cc1OC)CN(C(=O)c1ccc(Cl)c(S(=O)(=O)N3CCCC3)c1)CC2 do in these assays?
HDAC3 inhib: 13; DAGLB inh: -2; iPSC survival up: 0; LANA-H2B inh: 0

Results for COC(=O)c1ccccc1NC(=O)CSc1n[nH]c(-c2ccco2)n1 ?
HDAC3 inhib: 2; DAGLB inh: -1; iPSC survival up: 1; LANA-H2B inh: 3

What do the screens show for `Cc1cc(C)cc(SCc2noc(C(=O)NCCC(C)C)c2C(=O)NCCC(C)C)c1`?
HDAC3 inhib: -10; DAGLB inh: -10; iPSC survival up: 8; LANA-H2B inh: 3

What do the screens show for `CCCCCCNCC(=O)N1CCC(Cc2ccccc2)CC1`?
HDAC3 inhib: 1; DAGLB inh: -1; iPSC survival up: 0; LANA-H2B inh: -4

Results for CC(=O)Nc1ccc(C(=O)CSc2nc3ccccc3n2CC(=O)N2CCCC2)cc1 ?
HDAC3 inhib: 67*; DAGLB inh: -6; iPSC survival up: 3; LANA-H2B inh: -2

What do the screens show for `CCC(=O)N1CCN(c2ccc(NC(=S)NC(=O)c3cc4ccccc4o3)cc2)CC1`?
HDAC3 inhib: 0; DAGLB inh: 2; iPSC survival up: 0; LANA-H2B inh: 94*

Results for C=CC[C@H](CC(=O)N(CCO)Cc1ccccc1)C(=O)N[C@H](COC(=O)[C@@H](CC=C)Cc1ccc(F)cc1)Cc1c[nH]c2ccccc12 ?
HDAC3 inhib: 41*; DAGLB inh: -6; iPSC survival up: 0; LANA-H2B inh: 4

What do the screens show for `COC(=O)C(Cc1ccccc1)NC(=O)CCC(=O)NC(C)CCc1ccccc1` (stereo unspecified)?
HDAC3 inhib: -6; DAGLB inh: 0; iPSC survival up: 0; LANA-H2B inh: 14*
